Results reported in PubChem BioAssay (NCI).
About 79,000 compounds went through this panel and 15% of them were active in at least one assay; those are over-represented in the sample as a whole. The source made the active and inactive calls. Rule as the data show it: active = growth inhibition above about 70%; inactive = the rest.

Assays:
[1] = NCI Yeast Anticancer Drug Screen. Data for the rad50 strain (AID 155);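 also: 0% = growth of vehicle-only cultures of the same strain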; settings: S. cerevisiae rad50 strain growth inhibition; at 50.0 µM; hits give high values
Method in brief: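 Compounds were tested on a yeast strain with an engineered DNA damage repair alteration; the reported value is growth inhibition normalised to vehicle treatment.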

[2] = NCI Yeast Anticancer Drug Screen. Data for the mec2-1 strain (AID 157); settings: S. cerevisiae mec2-1 strain, at 50.0 µM, hits give high values
Method in brief: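 Mutant yeast (mec2-1) grown with compound; growth inhibition relative to vehicle control reported.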

[3] = NCI Yeast Anticancer Drug Screen. Data for the sgs1 mgt1 strain (AID 161);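 also: 0% = growth of cultures given vehicle only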; settings: S. cerevisiae sgs1 mgt1 strain, at 50.0 µM, hits give high values
Method in brief: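 Yeast cells carrying a defined DNA-repair defect were exposed to test compounds. Growth inhibition was measured relative to vehicle-treated controls.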

[4] = NCI Yeast Anticancer Drug Screen. Data for the cln2 rad14 strain (AID 165);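 also: 0% = growth equal to vehicle treated cultures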; settings: S. cerevisiae cln2 rad14 strain, at 50.0 µM, hits give high values
Method in brief: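 Readout is yeast growth inhibition versus vehicle-treated controls, using a strain with cln2 and rad14 alterations exposed to compound.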

[5] = NCI Yeast Anticancer Drug Screen. Data for the bub3 strain (AID 167); settings: S. cerevisiae bub3 mutant strain, at 50.0 µM, hits give high values
Method in brief: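 Growth of a checkpoint-deficient yeast mutant is measured after compound exposure. Values represent inhibition relative to vehicle.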

[6] = NCI Yeast Anticancer Drug Screen. Data for the mlh1 rad18 strain (AID 175); settings: S. cerevisiae mlh1 rad18 strain growth inhibition; at 50.0 µM; hits give high values
Method in brief: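 Genetically defined yeast (DNA repair-deficient) exposed to compounds; growth inhibition determined relative to vehicle.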

Measured: growth inhibition

CCCc1nc2ccccc2c(=O)n1/N=C/c1ccc(Cl)cc1Cl
inactive: [1] -11.7% | [2] 0.4% | [3] 0.05% | [4] 3% | [5] -3.45% | [6] -3.4%

O=C(CN1C(=O)c2ccccc2C1=O)OCC1CCCN2CCCCC12 (centres undefined)
inactive: [1] 16.6% | [2] -3.3% | [3] 4.9% | [4] -3.55% | [5] -6.25% | [6] -29.4%

CCOC1(c2ccccc2)NC(=O)NC1(OCC)c1ccccc1 (centres undefined)
inactive: [1] 14.2% | [2] 5.75% | [3] 18% | [4] -20.1% | [5] 0.05% | [6] -9.6%

C/C(=N\NS(=O)(=O)c1ccc(C)cc1)P(=O)(O)O
inactive: [1] -6.85% | [2] -13.4% | [3] -24.7% | [4] 8.1% | [5] -16.1% | [6] 22.6%

OC1(Cc2ccccn2)CCCc2ccccc21 (centres undefined)
inactive: [1] 7.5% | [2] 9.55% | [3] -1.95% | [4] -15.3% | [5] -8.45% | [6] 4.95%

Cn1c(=O)c2[nH]c([N+](=O)[O-])nc2n(C)c1=O
inactive: [1] 23.4% | [2] -10% | [3] -0.3% | [4] 13.6% | [5] -20.1% | [6] 25.8%

CCCCSCCOC(=O)C1C2CCC(O2)C1C(=O)O (centres undefined)
inactive: [1] 19.5% | [2] -3.85% | [3] 0.1% | [4] 13.4% | [5] -1.25% | [6] 13.8%

Cc1nc2ccccc2nc1N1CCCC1
inactive: [1] -6.2% | [2] -29.1% | [3] -26.9% | [4] -25.2% | [5] -47.8% | [6] 0.55%

NCC(NC(=O)OCc1ccccc1)C(=O)O (centres undefined)
inactive: [1] 3.2% | [2] 12.4% | [3] 3.3% | [4] 19.1% | [5] 5.7% | [6] 32.1%

CCOC(COc1ccc2ccccc2c1)OCC
inactive: [1] -18.6% | [2] 0.5% | [3] 0.55% | [4] -55.7% | [5] 6.9% | [6] -10.1%

Cc1ccccc1C(=O)c1cc(O)ccc1O
inactive: [1] -11.2% | [2] -10.1% | [3] -1.25% | [4] -8% | [5] -16.3% | [6] -5.2%

CC(Cc1nc2ccccc2[nH]1)Cc1nc2ccccc2[nH]1
inactive: [1] -7% | [2] 17.4% | [3] 7.1% | [4] 21.4% | [5] 2.3% | [6] 15.6%

OCCOc1ccccc1-c1ccccc1
inactive: [1] -28.6% | [2] -14.3% | [3] -15.5% | [4] -14% | [5] -29.5% | [6] -7.65%

Cc1ccc2c(c1)nc1n2C(c2c(F)cccc2F)SC1 (centres undefined)
inactive: [1] 0.15% | [2] -6.45% | [3] 26.9% | [4] 13.4% | [5] 29.3% | [6] -3.7%

O=C(NCCCNCCCCNCCCNC(=O)C(F)(F)F)C(F)(F)F
inactive: [1] 5.05% | [2] -0.9% | [3] 6.6% | [4] -8.45% | [5] 4.25% | [6] 3.3%

Cc1cc(C)c(S(=O)(=O)c2cccs2)c(C)c1
inactive: [1] -7% | [2] -10.2% | [3] -8.25% | [4] -6.45% | [5] 5.25% | [6] -2.8%

CN1NC2=NCCN=C3NN(C)C(=NCCN=C1S2)S3
inactive: [1] -6.5% | [2] -10.1% | [3] -43.3% | [4] 9.15% | [5] -44.1% | [6] -36.2%

CN(C)c1ccc([N+](=O)[O-])cc1
inactive: [1] -76.2% | [2] -24% | [3] -61.6% | [4] -43.1% | [5] -9.2% | [6] -57.4%

O=Cc1cc2ccccc2c2ccccc12
inactive: [1] -23.2% | [2] -24% | [3] 5.45% | [4] -16.8% | [5] 0.2% | [6] -4.9%

COC(=O)C(CS)NC(=O)CNC(=O)CNC(=O)C(CCCCNC(=O)OCc1ccccc1)NC(=O)CNC(=O)C(CSC(c1ccccc1)(c1ccccc1)c1ccccc1)NC(=O)OCc1ccccc1 (centres undefined)
inactive: [1] -16.2% | [2] 2.75% | [3] -10.7% | [4] -17.2% | [5] -25.2% | [6] 0.2%

N=C1C=Cc2ccccc2/C1=N/N=c1/ccccn1O
active: [1] 72.2% | [2] 91.6% | [3] 73.5% | [5] 98.3% | [6] 78.2%
inactive: [4] 51.7%

CCCCCCCCCC(=O)N/N=C/c1cccnc1
inactive: [4] 26.2%
active: [1] 88.2% | [2] 87% | [3] 95.9% | [5] 71.1% | [6] 91.3%

CCc1cccc(C)c1NC(=O)C(=O)CC(=O)CCCO
inactive: [1] -37.6% | [2] 21.7% | [3] 27.6% | [4] -27.9% | [5] 0.05% | [6] 25.4%

CC1C(c2ccccc2O)c2cc3c(cc2OC1N1CCOCC1)OCO3 (centres undefined)
inactive: [1] -24.9% | [2] -13.6% | [3] 7.45% | [4] -5.75% | [5] -18.2% | [6] -29.1%

CC12CCC(O)CC1=CCC1C2CCC2(C)C1CC1=CC(C#N)C(=O)NC12O (centres undefined)
inactive: [1] 3.55% | [2] 6.85% | [3] 1.35% | [4] -65.4% | [5] -0.3% | [6] 17.2%

CCC[CH2][Ge]([CH2]CCC)([CH2]CCC)[n]1ccc2ccccc21
inactive: [1] 24% | [2] 31.2% | [3] 47% | [4] 20.3% | [5] 45.9% | [6] 44.7%

CC12CCC(O)CC1=CCC1C2CCC2(C)C(C(=O)O)=CCC12 (centres undefined)
inactive: [1] 1.3% | [2] 46.5% | [3] 29.6% | [4] 21.8% | [5] 49.1% | [6] 34.5%

N#CSCc1ccc(CSC#N)c(Br)c1
inactive: [1] 20.2% | [2] 14.9% | [3] 7.85% | [4] 18.6% | [5] 10.4% | [6] 43.4%

O=C(O)Cc1cc(=O)oc2cc(O)c(Cl)cc12
inactive: [1] 1.75% | [2] -20% | [3] -7.15% | [4] 15.8% | [5] 3.25% | [6] -5.55%

CN1C(=O)C(Cc2cnc[nH]2)NC1=S (centres undefined)
inactive: [1] 11.5% | [2] 25.1% | [3] 22.6% | [4] -7.5% | [5] 10.7% | [6] 1.1%

O=C(COC(=O)c1ccccc1Br)c1ccc(-c2ccccc2)cc1
inactive: [1] 33.6% | [2] 20.8% | [3] 31.6% | [4] 31.4% | [5] 0.7% | [6] 23.2%

Cc1cccc(C(C)(C)C)c1NC(=O)/C(Cc1nc2ccc([N+](=O)[O-])cc2[nH]c1=O)=N/NC(=O)C[N+](C)(C)C
inactive: [1] 6.4% | [2] -10.4% | [3] -9.1% | [4] -17.4% | [5] -18.9% | [6] -22.6%

COc1cc(C(=O)NC(=S)Nc2csc(-c3ccc(F)cc3)n2)cc(OC)c1OC
inactive: [1] 14.9% | [2] -12.8% | [3] 8.65% | [4] 16.9% | [5] -0.75% | [6] 11.7%

CC1C(OC(=O)CCl)CCC2C1(C)CCC1C2(C)CCC2(C)C3CC(C)(C)CCC3(C)CCC12C (centres undefined)
inactive: [1] -13.2% | [2] 1% | [3] -1.85% | [4] -12.2% | [5] 2.15% | [6] -10.2%

Cc1ccc(-c2nn[nH]n2)cc1[N+](=O)[O-]
inactive: [1] 5.65% | [2] 8.6% | [3] -0.65% | [4] -11% | [5] -21.9% | [6] 16.1%

O=C1CCC(=O)N1C(c1ccccc1)(c1ccccc1)N1C(=O)CCC1=O
inactive: [1] -20.9% | [2] 12.2% | [3] -2% | [4] 29.1% | [5] 8.25% | [6] -6.85%

CCOCc1cnc(SC)nc1N
inactive: [1] -0.75% | [2] 7.35% | [3] -9.45% | [4] -0.25% | [5] -0.15% | [6] -14.4%

CC(C)c1ccc(Cc2ccc(C(C)C)c(NC(=O)C(=O)Cc3cnc4ccccc4n3)c2C(C)C)c(C(C)C)c1NC(=O)C(=O)Cc1cnc2ccccc2n1
inactive: [1] -28.4% | [2] -18.4% | [3] -24.9% | [4] 14.3% | [5] -13.2% | [6] -28.8%

COc1ccccc1-c1coc2c(ccc3oc(C(C)C)cc32)c1=O
inactive: [1] -19.2% | [2] 20% | [3] 3.25% | [4] -52% | [5] -0.5% | [6] 22.6%
